Several values for one entry are separate records, joined by “and”; a condition that tells them apart may be missing. Identical values can stand only once. About 79,000 compounds went through this panel and 15% of them were active in at least one assay; those are over-represented in the sample as a whole. A structure can be active in one record and inactive in another. Activity calls are given as the source filed them. No stated cut-off is given here; in the data, active means growth inhibition above about 70%; inactive means the rest.
Legend:
[1] = NCI Yeast Anticancer Drug Screen. Data for the rad50 strain (AID 155);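 further: 0% = growth of vehicle-only cultures of the same strain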; details: S. cerevisiae rad50 strain growth inhibition, stronger effect = higher value
Outline: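 A DNA repair-deficient yeast mutant serves as the test organism; compound-induced growth inhibition is calculated against vehicle-treated cells.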

[2] = NCI Yeast Anticancer Drug Screen. Data for the mec2-1 strain (AID 157); details: S. cerevisiae mec2-1 strain, stronger effect = higher value
Outline: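 Strain: mec2-1 (DNA repair/cell cycle alteration). Compound exposure, then growth measured; inhibition expressed relative to vehicle.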

[3] = NCI Yeast Anticancer Drug Screen. Data for the sgs1 mgt1 strain (AID 161);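 further: 0% = growth of cultures given vehicle only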; details: S. cerevisiae sgs1 mgt1 strain, stronger effect = higher value
Outline: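 Read-out: growth inhibition vs vehicle controls. Cells: mutant yeast strain deficient in DNA damage repair.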

[4] = NCI Yeast Anticancer Drug Screen. Data for the cln2 rad14 strain (AID 165);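 further: 0% = growth equal to vehicle treated cultures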; details: S. cerevisiae cln2 rad14 strain, stronger effect = higher value
Outline: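 Compounds are applied to the cln2 rad14 yeast strain, and growth is then compared with that of vehicle-treated cultures to give inhibition.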

[5] = NCI Yeast Anticancer Drug Screen. Data for the bub3 strain (AID 167); details: S. cerevisiae bub3 mutant strain, stronger effect = higher value
Outline: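 Inhibition values come from growth of compound-treated mutant yeast normalised to vehicle-treated controls.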

[6] = NCI Yeast Anticancer Drug Screen. Data for the rad50EPP+ strain (AID 151);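 further: 0% = growth of vehicle-treated control cultures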; details: S. cerevisiae rad50 mutant strain, stronger effect = higher value
Outline: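 Compounds were applied to the rad50EPP+ yeast strain, which bears a defined DNA repair alteration, and growth inhibition was determined relative to vehicle-treated cultures.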

[7] = NCI Yeast Anticancer Drug Screen. Data for the mgt1 strain (AID 153); details: S. cerevisiae mgt1 mutant growth inhibition, stronger effect = higher value
Outline: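 Strain: mgt1 yeast, one of a set carrying defined DNA damage repair or cell cycle control alterations. Compound-treated growth compared with vehicle.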

[8] = NCI Yeast Anticancer Drug Screen. Data for the rad14 strain (AID 159);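 further: 0% = growth of vehicle-treated control cultures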; details: S. cerevisiae rad14 strain growth inhibition, stronger effect = higher value
Outline: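 Vehicle-treated cultures served as the baseline for growth inhibition of a DNA repair-mutant yeast strain exposed to each compound.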

[9] = NCI Yeast Anticancer Drug Screen. Data for the CLN2oe strain (AID 163);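 further: 0% = growth of vehicle-only control cultures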; details: S. cerevisiae CLN2oe strain, stronger effect = higher value
Outline: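 Growth of a genetically modified yeast strain is measured after compound exposure and compared with cultures given vehicle alone.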

[10] = NCI Yeast Anticancer Drug Screen. Data for the wt2 strain (AID 169);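 further: 0% = growth of vehicle-treated yeast cultures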; details: S. cerevisiae wt2 strain growth inhibition, stronger effect = higher value
Outline: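 This strain belongs to a panel of yeast strains with defined genetic alterations in DNA damage repair or cell cycle control. Compounds are applied, and growth inhibition is measured against vehicle-treated cultures.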

[11] = NCI Yeast Anticancer Drug Screen. Data for the mlh1 strain (AID 171);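 further: 0% = growth of vehicle-treated control cultures of the same strain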; details: S. cerevisiae mlh1 strain growth inhibition, stronger effect = higher value
Outline: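 Growth of the mutant yeast strain after compound exposure, expressed as inhibition relative to vehicle-only controls.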

[12] = NCI Yeast Anticancer Drug Screen. Data for the sgs1 strain (AID 173);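 further: 0% = growth of vehicle-only control cultures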; details: S. cerevisiae sgs1 mutant, stronger effect = higher value
Outline: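 Growth of a yeast strain bearing a defined genetic alteration is measured after compound treatment. Inhibition is expressed relative to vehicle-only controls.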

[13] = NCI Yeast Anticancer Drug Screen. Data for the mlh1 rad18 strain (AID 175); details: S. cerevisiae mlh1 rad18 strain growth inhibition, stronger effect = higher value
Outline: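 Read-out is yeast growth inhibition, calculated against vehicle-only controls. The compound was applied to a strain engineered with DNA damage repair alterations.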

[14] = NCI Yeast Anticancer Drug Screen. Data for the rad18 strain (AID 177); details: S. cerevisiae rad18 mutant growth inhibition, stronger effect = higher value
Outline: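 Growth of the mutant yeast strain after compound exposure, normalised to vehicle-only cultures.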

[15] = at 5.0 µM (retest, dose inferred, filed as 0.5)
[16] = at 50.0 µM (retest, dose inferred, filed as 5.0)

Measured: growth inhibition

O=C(O)c1ccccc1.[Ag]
active: [1]; at 1.2 µM 95% | [1]; at 3.7 µM 101% | [1]; at 11.0 µM 99% | [1]; at 33.0 µM 99% | [1]; [16] 99% and 98% | [1]; at 50.0 µM 90.8% and 91.2% | [1]; at 100.0 µM 99% | [2]; at 1.2 µM 89% | [2]; at 3.7 µM 101% | [2]; at 11.0 µM 99% | [2]; at 33.0 µM 99% | [2]; [16] 99% | [2]; at 50.0 µM 93.2% and 93% | [2]; at 100.0 µM 99% | [3]; [16] 98% and 99% | [3]; at 50.0 µM 93.1% and 93.5% | [4]; [16] 97% and 100% | [4]; at 50.0 µM 91.6% and 91.4% | [5]; at 1.2 µM 93% | [5]; at 3.7 µM 101% | [5]; at 11.0 µM 99% | [5]; at 33.0 µM 99% | [5]; [16] 98% and 99% | [5]; at 50.0 µM 91.5% | [5]; at 100.0 µM 99%
99% (active) and -5% (inactive): [3]; [15]
inactive: [4]; [15] 36% and 39%
100% (active) and -1% (inactive): [5]; [15]
97% (active) and 58% (inactive): [1]; [15]
95% (active) and 60% (inactive): [2]; [15]

CC12CCC(C1)C(C)(C)C2OC(=O)c1ccccc1N (stereo not drawn)
inactive: [6]; at 1.2 µM 6% | [6]; at 3.7 µM 5% | [6]; at 11.0 µM 0% | [6]; at 33.0 µM 7% | [6]; at 100.0 µM 1% | [7]; at 1.2 µM -3% | [7]; at 3.7 µM 0% | [7]; at 11.0 µM -5% | [7]; at 33.0 µM -9% | [7]; at 100.0 µM 5% | [1]; at 1.2 µM 9% | [1]; at 3.7 µM 6% | [1]; [15] -6% | [1]; at 11.0 µM 7% | [1]; at 33.0 µM 30% | [1]; [16] 50% | [1]; at 50.0 µM -5.6% | [1]; at 100.0 µM 61% | [2]; at 1.2 µM -1% | [2]; at 3.7 µM -2% | [2]; [15] -26% | [2]; at 11.0 µM -6% | [2]; at 33.0 µM 1% | [2]; [16] -26% | [2]; at 50.0 µM 2.7% | [2]; at 100.0 µM 39% | [8]; at 1.2 µM 7% | [8]; at 3.7 µM 2% | [8]; at 11.0 µM -6% | [8]; at 33.0 µM 4% | [8]; at 100.0 µM 17% | [3]; [15] -5% | [3]; [16] 56% | [3]; at 50.0 µM 10.8% | [9]; at 1.2 µM -1% | [9]; at 3.7 µM -2% | [9]; at 11.0 µM -3% | [9]; at 33.0 µM 14% | [9]; at 100.0 µM 61% | [4]; [15] -2% | [4]; [16] 32% | [4]; at 50.0 µM -8.95% | [5]; at 1.2 µM 0% | [5]; at 3.7 µM 3% | [5]; [15] 12% | [5]; at 11.0 µM 9% | [5]; at 33.0 µM 23% | [5]; at 50.0 µM 18% | [10]; at 1.2 µM -10% | [10]; at 3.7 µM -8% | [10]; at 11.0 µM -21% | [10]; at 33.0 µM -8% | [10]; at 100.0 µM 7% | [11]; at 1.2 µM 2% | [11]; at 3.7 µM -1% | [11]; at 11.0 µM -5% | [11]; at 33.0 µM 11% | [11]; at 100.0 µM 38% | [12]; at 1.2 µM -11% | [12]; at 3.7 µM 0% | [12]; at 11.0 µM -24% | [12]; at 33.0 µM -10% | [12]; at 100.0 µM 36% | [13]; [15] 14% | [13]; at 50.0 µM -2.55% | [14]; at 1.2 µM 3% | [14]; at 3.7 µM 5% | [14]; at 11.0 µM 4% | [14]; at 33.0 µM 9% | [14]; at 100.0 µM 54%
active: [5]; [16] 80% | [5]; at 100.0 µM 79% | [13]; [16] 82%

CC(C)CCCC(C)CCC1C(=O)NC(=O)NC1=O (stereo not drawn)
inactive: [1]; [15] 6% | [1]; [16] 23% | [1]; at 50.0 µM -6.75% and 8.2% | [2]; [15] -17% | [2]; [16] 4% | [2]; at 50.0 µM -0.5% and -2.3% | [3]; [15] -6% | [3]; [16] 21% | [3]; at 50.0 µM -8.05% and 38.9% | [4]; [15] -1% | [4]; [16] 3% | [4]; at 50.0 µM -31.1% and -44.4% | [5]; [15] -3% | [5]; [16] -3% | [5]; at 50.0 µM -5.55% and -18.1%

C/C(=N\N=C(/[Se])N1CC2CCC(CC2)C1)c1ccccn1
inactive: [1]; [15] 62% | [2]; [15] 40% | [3]; [15] 53% | [4]; [15] 32% | [4]; [16] 65% | [5]; [15] 51% | [13]; [15] 64%
active: [1]; [16] 79% | [1]; at 50.0 µM 87.5% | [2]; [16] 80% | [2]; at 50.0 µM 90.2% | [3]; [16] 73% | [3]; at 50.0 µM 89.5% | [4]; at 50.0 µM 85.2% | [5]; [16] 81% | [5]; at 50.0 µM 90.3% | [13]; [16] 84%

O=c1c(O)c(-c2ccccc2)oc2ccccc12.[Pb]
inactive: [1]; [15] 3% | [2]; [15] -2% | [3]; [15] 6% | [3]; [16] 24% | [4]; [15] -2% | [4]; at 50.0 µM 47.8% | [5]; [15] -6%
active: [1]; [16] 97% | [1]; at 50.0 µM 94.7% | [2]; [16] 97% | [2]; at 50.0 µM 92.6% | [3]; at 50.0 µM 98.4% | [4]; [16] 98% | [5]; [16] 98% | [5]; at 50.0 µM 96.2%

CNC(Cc1ccccc1)c1ccc(OC)c(OC)c1 (stereo not drawn)
active: [1]; [16] 95% | [2]; [15] 79% | [2]; [16] 97% | [13]; [16] 98%
inactive: [1]; [15] 69% | [1]; at 50.0 µM -2.25% | [2]; at 50.0 µM 4.05% | [3]; [15] -31% | [3]; [16] 14% | [3]; at 50.0 µM 18.7% | [4]; [15] 18% | [4]; [16] 13% | [4]; at 50.0 µM -15.6% | [5]; [15] 21% | [5]; [16] 28% | [5]; at 50.0 µM 14.3% | [10]; at 1.2 µM -20% | [10]; at 3.7 µM -14% | [10]; at 11.0 µM -26% | [10]; at 33.0 µM -13% | [10]; at 100.0 µM -25% | [13]; [15] 57% | [13]; at 50.0 µM 7.3%

Source: PubChem BioAssay (NCI)
